Assay results from PubChem BioAssay (EPA / NIEHS).
Active and inactive are the calls of the source. How the source made its calls: active means hit-call score of the fitted dose curve at least 0.9, where 1 is the maximum; inactive means score below 0.9.

Assay: ATG_M_61_CIS: Attagene CIS-FACTORIAL HepG2 Assay for M61 Transcription Factor (Internal Marker) (AID 2282937)
Conditions: HepG2 Attagene CIS-FACTORIAL M61 internal marker reporter; actives raise or lower the signal
Method: ATG_CIS is a cell-based, multiplexed-readout assay that uses HepG2, a human liver cell line, with measurements taken at 24 hours after chemical dosing in a 24-well plate.ATG_M_61_CIS is one of 52 assay component(s) measured or calculated from the ATG_CIS assay. It is designed to make measurements of mRNA induction, a form of inducible reporter, as detected with fluorescence intensity signals by Reverse transcription polymerase chain reaction (RT-PCR) and Capillary electrophoresis technology.Data from the assay component ATG_M_61_CIS was analyzed into 1 assay endpoint. This assay endpoint, ATG_M_61_CIS, was analyzed with bidirectional fitting relative to DMSO as the negative control and baseline of activity. Using a type of inducible reporter, measures of mRNA for gain or loss-of-signal activity can be used to understand the background control at the transcription factor-level as they relate to the gene . Furthermore, this assay endpoint can be referred to as a secondary readout, because this assay has produced multiple assay endpoints where this one serves a background control function. To generalize the intended target to other relatable targets, this assay endpoint is annotated to the background measurement intended target family, where the subfamily is internal marker.
Human liver HepG2 cells are transiently transfected with multiple reporter transcription units (MRTUs) in 6-well plates using FuGene 6 reagent (Roche; 3 ml FuGene/1 mg DNA). The MRTU constructs are regulated by a cis-regulating element (promoter). […] A major difference between the CIS and TRANS system is that in CIS activities of endogenous TFs are measured, whereas the TRANS assay evaluates changes in activities of exogenous, chimeric NR-Gal4 proteins. […] At the end of 24 hour incubation, total RNA was isolated using TriZol reagent (Invitrogen). The isolated RNA is then reverse-transcribed using oligo(dT) primer and Mo-MLV reverse transcriptase (Invitrogen) with DNAse I (Ambion) treatment for 30 min. The one-tenth of the produced cDNA was amplified by PCR using Taq DNA polymerase (Invitrogen) and two reporter sequence-specific primers. The PCR products were fluorescently labeled by primer extension with 6-arboxyfluorescein (6-FAM) 5'-labeled reporter sequence-specific primer (2 min at 95 C, 20 s at 68 C and 10 min at 72 C) and these products were digested with 5U of HpaI (New England Biolabs) for 2h at 37 C. The fragments were purified using Qiaquick PCR columns (Qiagen), analyzed on an ABI 3130xL genetic analyzer (Applied Biosystems) with peak positions identified by using a set of X-rhodamine (ROX)-labeled MapMarker1000 molecular weight standards (BioVentures). The raw capillary electrophoresis data was processed using Attagraph software (Attagene).

| SMILES | outcome | AC50 |
| --- | --- | --- |
| CC(O)CN (stereo not given) | inactive |  |
| CCCCOCCOCCOCCO | inactive |  |
| CC1=CCC(C(C)(C)O)CC1 (stereo not given) | inactive |  |
| CC(C)C(=O)c1ccccc1 | inactive |  |
| CCOC(=O)CC1(C)OCC(C)O1 (stereo not given) | inactive |  |
| CC12CCC(C1)C(C)(C)C2O (stereo not given) | inactive |  |
| CCCCCCCCCO | inactive |  |
| Cc1ccc(C(C)(C)O)cc1 | inactive |  |
| COc1ccccc1NC(=O)CC(C)=O | inactive |  |
| OCCCO | inactive |  |
| CCCCOCC(C)OCC(C)O (stereo not given) | inactive |  |
| C=CC(=O)OCC(CO)(COC(=O)C=C)COC(=O)C=C | inactive |  |
| NNC(=O)OCc1ccccc1 | inactive |  |
| CCCC(O)C(CC)CO (stereo not given) | inactive |  |
| Nc1ccc(O)c(N)c1 | inactive |  |
| CC(C)(CO)CO | inactive |  |
| CC(=O)CCC(=O)O | inactive |  |
| Cc1cc(O)c(C)c(C)c1O | inactive |  |
| [Cl][Dy]([Cl])[Cl] | inactive |  |
| CC(C)COC(=O)c1ccccc1O | inactive |  |

| SMILES | outcome | AC50 |
| --- | --- | --- |
| O=C(C=Cc1ccccc1)OCCCc1ccccc1 | inactive |  |
| O=[N+]([O-])c1cc(N(CCO)CCO)ccc1NCCO | inactive |  |
| CC(=O)OCC=C(C)CCC=C(C)CCC=C(C)C | inactive |  |
| CCC(C)(C)C1CCC(=O)CC1 | inactive |  |
| CC(O)COCC(C)O (stereo not given) | inactive |  |
| CC1(C)CC(N)CC(C)(CN)C1 (stereo not given) | inactive |  |
| Cc1ccccc1S | inactive |  |
| CCC(C)(C)C1CCC(OC)CC1 (stereo not given) | inactive |  |
| C[C@]12CC[C@@H]3c4ccc(O)cc4CC[C@H]3[C@@H]1CC[C@@H]2O | inactive |  |
| CC(C)CCCC(C)(C)O | inactive |  |
| NCCN1CCNCC1 | inactive |  |
| N#CCCCC(C#N)CCC#N (stereo not given) | inactive |  |
| COC(=O)c1ccc(C(=O)OC)cc1 | inactive |  |
| C=CC(C)(CCC=C(C)C)OC(=O)CC (stereo not given) | inactive |  |
| Cc1cc(O)c2c(c1)C(=O)c1cc(O)cc(O)c1C2=O | inactive |  |
| COc1ccc(C(C)=O)cc1 | inactive |  |
| CC1COC(=O)O1 (stereo not given) | inactive |  |
| CC(=O)C1=C(C)[C@@H]2C[C@@]3(C1)[C@H](C)CC[C@H]3C2(C)C |  | 75.3 µM (active) |
| C1COCO1 | inactive |  |
| O=C(O)c1ccc(C(=O)O)c(C(=O)O)c1 | inactive |  |
